From PubChem BioAssay AID1159580 (chemical genetic matrix, 2015)
Out of some 5,500 compounds screened, about 2,000 (36%) were called active. Inconclusive results (about 18%) are left out. Rule as the data show it: active = normalized growth mostly below about 0.91 (no sharp cut-off); inconclusive = no clear call, values can overlap the other calls; inactive = mostly above about 0.92. The list shows a part of the results.

Assay: chemical genetic growth profiling, strain panel (AID 1159580);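 also: tested at 20 µM; growth read once vehicle control cultures reached saturation at 30 °C; 1 = growth at the plate median or of vehicle wells; lower values mean less growth of the strain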
Settings: S. cerevisiae deletion strains, growth OD

Measured: normalized growth

CC(=O)Oc1cc2c(c(C)c1OC(C)=O)CC1OC13C2(C)CCC1(C)C2CC(C)(C(=O)O)CCC2(C)CCC13C (configuration not stated)
inactive: locus YAL021C, strain ccr4, stronger effect = lower value 0.988 | locus YAL026C, strain drs2, stronger effect = lower value 1.04 | locus YAL030W, strain snc1, stronger effect = lower value 1.01 | locus YBL061C, strain skt5, stronger effect = lower value 1.04 | locus YBR009C, strain hhf1, stronger effect = lower value 1 | locus YBR021W, strain FUR4, stronger effect = lower value 0.99 | locus YBR023C, strain chs3, stronger effect = lower value 1.01 | locus YBR171W, strain sec66, stronger effect = lower value 1.02 | locus YBR229C, strain ROT2, stronger effect = lower value 1.01 | locus YBR231C, strain swc5, stronger effect = lower value 1.04 | locus YBR279W, strain paf1, stronger effect = lower value 1.02 | locus YCL011C, strain gbp2, stronger effect = lower value 1.01 | locus YCL016C, strain dcc1, stronger effect = lower value 1 | locus YCL029C, strain bik1, stronger effect = lower value 1.03 | locus YCL069W, strain vba3, stronger effect = lower value 1.03 | locus YCR088W, strain abp1, stronger effect = lower value 1.01 | locus YDL005C, strain med2, stronger effect = lower value 1.02 | locus YDL035C, strain GPR1, stronger effect = lower value 0.993 | locus YDL040C, strain nat1, stronger effect = lower value 1.02 | locus YDL074C, strain BRE1, stronger effect = lower value 1.02 | locus YDL101C, strain DUN1, stronger effect = lower value 1.01 | locus YDL185W, strain tfp1, stronger effect = lower value 1.04 | locus YDL192W, strain arf1, stronger effect = lower value 1.02 | locus YDR001C, strain nth1, stronger effect = lower value 1.01 | locus YDR069C, strain doa4, stronger effect = lower value 1.01 | locus YDR101C, strain arx1, stronger effect = lower value 1.03 | locus YDR137W, strain rgp1, stronger effect = lower value 1.02 | locus YDR159W, strain sac3, stronger effect = lower value 1.05 | locus YDR162C, strain NBP2, stronger effect = lower value 1 | locus YDR195W, strain ref2 1.02 | locus YDR297W, strain sur2, stronger effect = lower value 1.02 | locus YDR318W, strain mcm21, stronger effect = lower value 1.02 | locus YDR334W, strain swr1, stronger effect = lower value 1.01 | locus YDR335W, strain msn5, stronger effect = lower value 1.02 | locus YDR388W, stronger effect = lower value 1.02 | locus YDR392W, strain spt3, stronger effect = lower value 0.919 | locus YDR502C, strain sam2, stronger effect = lower value 1.01 | locus YEL003W, strain gim4, stronger effect = lower value 1.01 | locus YEL037C, strain rad23, stronger effect = lower value 1.01 | locus YEL061C, strain CIN8 (second series), stronger effect = lower value 1.02 | locus YEL061C, strain CIN8, stronger effect = lower value 1.01 | locus YER015W, strain faa2, stronger effect = lower value 1.02 | locus YER016W, strain bim1, stronger effect = lower value 1.02 | locus YER110C, stronger effect = lower value 1.03 | locus YER111C, strain swi4, stronger effect = lower value 1 | locus YER155C, strain BEM2 (second series), stronger effect = lower value 1.01 | locus YER155C, strain BEM2, stronger effect = lower value 0.99 | locus YER167W, strain BCK2, stronger effect = lower value 1.01 | locus YFR010W, strain ubp6, stronger effect = lower value 1.03 | locus YGL078C, strain dbp3, stronger effect = lower value 0.99 | locus YGL086W, strain mad1, stronger effect = lower value 1.02 | locus YGL167C, strain pmr1, stronger effect = lower value 1 | locus YGL173C, strain kem1, stronger effect = lower value 1.02 | locus YGL227W, strain vid30, stronger effect = lower value 1.02 | locus YGL240W, strain doc1, stronger effect = lower value 1.02 | locus YGL248W, strain PDE1, stronger effect = lower value 0.999 | locus YGL253W, strain hxk2, stronger effect = lower value 1.03 | locus YGR135W, strain pre9, stronger effect = lower value 1.03 | locus YGR252W, strain gcn5, stronger effect = lower value 0.989 | locus YHR013C, strain ard1, stronger effect = lower value 1.01 | locus YHR027C, strain rpn1, stronger effect = lower value 1.01 | locus YHR030C, strain SLT2, stronger effect = lower value 1.02 | locus YHR079C, strain IRE1 (second series), stronger effect = lower value 1.04 | locus YHR094C, strain hxt1, stronger effect = lower value 1.04 | locus YHR129C, strain ARP1, stronger effect = lower value 1.01 | locus YHR142W, strain chs7, stronger effect = lower value 1.01 | locus YHR200W, strain rpn10, stronger effect = lower value 1.04 | locus YIL066C, strain RNR3, stronger effect = lower value 0.998 | locus YIL073C, strain SPO22, stronger effect = lower value 1.02 | locus YIL125W, strain kgd1, stronger effect = lower value 1.01 | locus YIR030C, strain dcg1, stronger effect = lower value 1.04 | locus YJL092W, strain hpr5, stronger effect = lower value 1.02 | locus YJL095W, strain BCK1 (second series), stronger effect = lower value 1.03 | locus YJL095W, strain BCK1, stronger effect = lower value 0.998 | locus YJL115W, strain asf1, stronger effect = lower value 1.01 | locus YJL129C, strain trk1, stronger effect = lower value 1.02 | locus YJL134W, strain LCB3, stronger effect = lower value 1.01 | locus YJL154C, strain vps35, stronger effect = lower value 1.01 | locus YJL164C, strain tpk1, stronger effect = lower value 0.989 | locus YJL166W, strain qcr8, stronger effect = lower value 1.01 | locus YJL168C, strain set2, stronger effect = lower value 1.03 | locus YJL187C, strain SWE1 (second series), stronger effect = lower value 0.992 | locus YJR043C, strain POL32, stronger effect = lower value 1 | locus YKL009W, strain mrt4, stronger effect = lower value 0.927 | locus YKL068W, stronger effect = lower value 1.03 | locus YKL085W, strain MDH1 (second series), stronger effect = lower value 1 | locus YKL085W, strain MDH1, stronger effect = lower value 1 | locus YKL160W, strain elf1, stronger effect = lower value 1 | locus YKL190W, strain CNB1, stronger effect = lower value 1 | locus YKR001C, strain vps1, stronger effect = lower value 0.993 | locus YKR026C, strain gcn3, stronger effect = lower value 1.02 | locus YKR091W, strain srl3, stronger effect = lower value 1.01 | locus YLL001W, strain dnm1, stronger effect = lower value 1.03 | locus YLL026W, stronger effect = lower value 1.01 | locus YLL041C, strain sdh2, stronger effect = lower value 1.01 | locus YLR027C, strain aat2, stronger effect = lower value 1.01 | locus YLR039C, strain RIC1, stronger effect = lower value 0.893 | locus YLR058C, strain SHM2, stronger effect = lower value 1 | locus YLR102C, strain apc9, stronger effect = lower value 1.03 | locus YLR221C, strain rsa3, stronger effect = lower value 1.03 | locus YLR258W, strain gsy2, stronger effect = lower value 1.02 | locus YLR262C, strain YPT6 (second series), stronger effect = lower value 1.02 | locus YLR262C, strain YPT6, stronger effect = lower value 0.853 | locus YLR268W, strain sec22, stronger effect = lower value 1.04 | locus YLR320W, strain mms22, stronger effect = lower value 1.03 | locus YLR330W, strain CHS5, stronger effect = lower value 1.01 | locus YLR342W, strain FKS1 (second series), stronger effect = lower value 1 | locus YLR342W, strain FKS1, stronger effect = lower value 1.02 | locus YLR357W, strain rsc2, stronger effect = lower value 1.01 | locus YLR370C, strain arc18, stronger effect = lower value 1.01 | locus YLR371W, strain rom2, stronger effect = lower value 1.05 | locus YLR384C, strain iki3, stronger effect = lower value 1 | locus YLR418C, strain cdc73, stronger effect = lower value 1 | locus YML016C, strain PPZ1, stronger effect = lower value 1.01 | locus YML032C, strain rad52, stronger effect = lower value 1.03 | locus YML120C, strain ndi1, stronger effect = lower value 1.02 | locus YML124C, strain tub3, stronger effect = lower value 1.02 | locus YMR058W, strain fet3, stronger effect = lower value 1.03 | locus YMR078C, strain ctf18, stronger effect = lower value 1.04 | locus YMR125W, strain sto1, stronger effect = lower value 0.985 | locus YMR129W, stronger effect = lower value 1.01 | locus YMR205C, strain PFK2, stronger effect = lower value 0.988 | locus YMR223W, strain ubp8, stronger effect = lower value 1.05 | locus YMR231W, strain pep5, stronger effect = lower value 1.01 | locus YMR263W, strain SAP30, stronger effect = lower value 1.01 | locus YMR307W, strain GAS1, stronger effect = lower value 0.949 | locus YNL067W, strain RPL9B, stronger effect = lower value 1 | locus YNL071W, strain lat1, stronger effect = lower value 1.01 | locus YNL153C, strain GIM3, stronger effect = lower value 1 | locus YNL209W, strain ssb2, stronger effect = lower value 0.994 | locus YNL233W, strain BNI4, stronger effect = lower value 1.02 | locus YNL248C, strain rpa49, stronger effect = lower value 1.06 | locus YNL250W, strain rad50, stronger effect = lower value 1.02 | locus YNL271C, strain bni1, stronger effect = lower value 1.03 | locus YNL298W, strain CLA4, stronger effect = lower value 0.994 | locus YNL307C, strain MCK1, stronger effect = lower value 1.03 | locus YNL322C, strain KRE1 (second series), stronger effect = lower value 0.994 | locus YNR049C, strain mso1, stronger effect = lower value 1.04 | locus YNR052C, strain pop2, stronger effect = lower value 1.01 | locus YOL006C, strain TOP1, stronger effect = lower value 0.964 | locus YOL012C, strain htz1 1.11 | locus YOL147C, strain pex11, stronger effect = lower value 1.04 | locus YOR001W, strain rrp6, stronger effect = lower value 1.02 | locus YOR061W, strain CKA2, stronger effect = lower value 1.02 | locus YOR069W, strain VPS5, stronger effect = lower value 1.01 | locus YOR070C, strain gyp1, stronger effect = lower value 1.04 | locus YOR080W, strain dia2, stronger effect = lower value 1.02 | locus YOR083W, strain WHI5, stronger effect = lower value 1.01 | locus YOR106W, strain vam3, stronger effect = lower value 1.01 | locus YOR136W, strain idh2, stronger effect = lower value 1.02 | locus YOR144C, strain elg1, stronger effect = lower value 1.03 | locus YOR184W, strain ser1, stronger effect = lower value 0.994 | locus YOR265W, strain rbl2, stronger effect = lower value 1.01 | locus YOR270C, strain vph1, stronger effect = lower value 1.05 | locus YOR290C, strain snf2, stronger effect = lower value 0.994 | locus YOR316C, strain cot1, stronger effect = lower value 1.03 | locus YPL051W, strain arl3, stronger effect = lower value 1.02 | locus YPL055C, strain LGE1, stronger effect = lower value 1.01 | locus YPL078C, strain atp4, stronger effect = lower value 0.99 | locus YPL106C, strain sse1, stronger effect = lower value 1.03 | locus YPL240C, strain hsp82, stronger effect = lower value 1.01 | locus YPL241C, strain CIN2, stronger effect = lower value 1 | locus YPR119W, strain clb2, stronger effect = lower value 1.02 | locus YPR141C, strain kar3, stronger effect = lower value 1.02 | locus YPR163C, strain tif3, stronger effect = lower value 1.04 | locus YPR167C, strain met16, stronger effect = lower value 1.02 | strain wtn01, stronger effect = lower value 1.01
